# Results: PubChem BioAssay (EPA / NIEHS)
# “And” between values parts separate entries of the source, which are not always exact repeats. Equal entries are not always repeated. More than one record can exist for a structure, and the calls need not agree. The source made the active and inactive calls. The calls were made as follows: active = hit-call score of the fitted dose curve at least 0.9, where 1 is the maximum; inactive = score below 0.9.
# Legend:
# [1] = ATG_GLI_CIS: Attagene CIS-FACTORIAL HepG2 Assay for human Zinc Finger Protein GLI1 (AID 2282945); conditions: HepG2, Attagene cis-factorial reporter mRNA, GLI element; actives raise or lower the signal
# Method in brief: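 Bidirectional curve fits relative to DMSO, using reporter mRNA levels from RT-PCR plus capillary electrophoresis. Cells were HepG2 transiently carrying cis-regulated reporter constructs, harvested 24 h after dosing.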
# [2] = ATG_GRE_CIS: Attagene CIS-FACTORIAL HepG2 Assay for human Glucocorticoid Response Elements (GRE) (AID 2282947); conditions: HepG2 GRE cis-reporter, Attagene multiplex mRNA; actives raise or lower the signal
# Method in brief: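 Assay uses human hepatoma HepG2 cells transfected with cis-promoter reporter units, exposed 24 h. mRNA from reporters detected by RT-PCR plus capillary electrophoresis; DMSO serves as negative control and baseline.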
# [3] = ATG_ISRE_CIS: Attagene CIS-FACTORIAL HepG2 Assay for human Interferon Regulatory Factor 1 (IRF1) binding to an Interferon-Stimulated Response Element (ISRE) (AID 2282948); conditions: HepG2 ISRE cis-reporter (Attagene), mRNA transcription readout; actives raise or lower the signal
# Method in brief: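 HepG2 cells transiently transfected with multiplexed cis-promoter reporter units; after 24 h compound exposure, reporter mRNA quantified by RT-PCR, FAM labelling, HpaI digestion and capillary electrophoresis. Bidirectional fit versus DMSO baseline.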
# [4] = ATG_M_32_CIS: Attagene CIS-FACTORIAL HepG2 Assay for M32 Transcription Factor (Internal Marker) (AID 2282949); conditions: HepG2 Attagene cis-factorial M32 reporter, mRNA; actives raise or lower the signal;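 also: background control marker of the multiplexed CIS panel rather than a real target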
# Method in brief: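 Internal background marker read-out: RT-PCR/capillary electrophoresis fluorescence of reporter transcripts from transiently transfected HepG2 cells after 24 h chemical exposure. Activity fitted bidirectionally relative to DMSO negative control.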
# [5] = ATG_M_06_CIS: Attagene CIS-FACTORIAL HepG2 Assay for M06 Transcription Factor (Internal Marker) (AID 2282950); conditions: HepG2 Attagene CIS-FACTORIAL M06 internal marker reporter; actives raise or lower the signal
# Method in brief: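 Fluorescence-labelled RT-PCR products from cis-promoter reporter units, cut with HpaI and resolved by capillary electrophoresis, give the signal. Cells are human HepG2, dosed for 24 h. Serves as background control, fitted relative to DMSO.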
# [6] = target: Hepatocyte nuclear factor 6 (Homo sapiens) (UniProt Q9UBC0); assay: ATG_HNF6_CIS: Attagene CIS-FACTORIAL HepG2 Assay for human Hepatocyte Nuclear Factor 6 (HNF6) (AID 2282952); conditions: HepG2 Attagene cis-factorial HNF6 reporter transcription; actives raise or lower the signal
# Chain of Hepatocyte nuclear factor 6 (Homo sapiens) (Q9UBC0 whole entry, looked up): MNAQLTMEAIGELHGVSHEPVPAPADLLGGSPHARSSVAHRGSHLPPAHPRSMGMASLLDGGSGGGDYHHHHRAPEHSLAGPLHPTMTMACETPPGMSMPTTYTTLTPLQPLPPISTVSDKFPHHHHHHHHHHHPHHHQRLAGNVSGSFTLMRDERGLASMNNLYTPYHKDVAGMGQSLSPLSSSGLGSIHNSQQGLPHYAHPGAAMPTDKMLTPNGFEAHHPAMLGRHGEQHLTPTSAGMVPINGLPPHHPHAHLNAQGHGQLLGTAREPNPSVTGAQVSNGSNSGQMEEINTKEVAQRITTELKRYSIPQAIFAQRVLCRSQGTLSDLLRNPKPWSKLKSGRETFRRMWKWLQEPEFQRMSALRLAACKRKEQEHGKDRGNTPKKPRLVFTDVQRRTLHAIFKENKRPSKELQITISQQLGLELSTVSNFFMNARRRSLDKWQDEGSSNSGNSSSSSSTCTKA
# Method in brief: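 HepG2 cells transiently transfected with cis-element-driven multiple reporter transcription units, dosed 24 h; reporter mRNA quantified by RT-PCR, FAM primer extension, HpaI digestion and capillary electrophoresis; bidirectional fit versus DMSO baseline.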
# [7] = target: Heat shock factor protein 1 (Homo sapiens) (UniProt Q00613); assay: ATG_HSE_CIS: Attagene CIS-FACTORIAL HepG2 Assay for human Heat Shock Transcription Factor 1 (HSE) (AID 2282953); conditions: HepG2 HSE cis-reporter, Attagene RNA transcription; actives raise or lower the signal
# Chain of Heat shock factor protein 1 (Homo sapiens) (Q00613 whole entry, looked up): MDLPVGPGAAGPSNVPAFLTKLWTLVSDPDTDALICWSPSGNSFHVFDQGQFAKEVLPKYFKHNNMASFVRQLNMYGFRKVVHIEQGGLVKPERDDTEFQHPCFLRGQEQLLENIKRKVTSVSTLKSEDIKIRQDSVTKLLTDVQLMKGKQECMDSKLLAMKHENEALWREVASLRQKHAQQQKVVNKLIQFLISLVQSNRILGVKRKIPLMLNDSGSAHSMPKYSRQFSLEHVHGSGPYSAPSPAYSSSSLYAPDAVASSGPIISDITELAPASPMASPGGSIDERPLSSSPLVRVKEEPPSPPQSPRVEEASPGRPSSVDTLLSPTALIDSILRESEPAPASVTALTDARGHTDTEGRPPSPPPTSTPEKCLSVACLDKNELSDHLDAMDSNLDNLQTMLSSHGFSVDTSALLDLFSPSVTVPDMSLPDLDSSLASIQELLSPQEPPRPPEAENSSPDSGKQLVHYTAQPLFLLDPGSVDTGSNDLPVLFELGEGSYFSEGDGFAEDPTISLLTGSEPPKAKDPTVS
# Method in brief: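 After a 24 h incubation with test chemical, transfected HepG2 cells were harvested for RNA; reporter transcripts were measured by RT-PCR and capillary electrophoresis. Values reflect gain or loss of signal relative to DMSO.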
# [8] = ATG_MRE_CIS: Attagene CIS-FACTORIAL HepG2 Assay for human Metal Responsive Element (MRE) (AID 2282954); conditions: HepG2 MRE cis-reporter transcription, Attagene multiplex; actives raise or lower the signal
# Method in brief: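 After a 24 h chemical exposure, transiently transfected HepG2 cells yield RNA whose reporter sequences are amplified, FAM-labelled and sized by capillary electrophoresis. Curves are fitted bidirectionally relative to DMSO.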
# [9] = ATG_PBREM_CIS: Attagene CIS-FACTORIAL HepG2 Assay for human Phenobarbital-responsive Enhancer Module (PBREM) (AID 2282955); conditions: HepG2 PBREM cis-reporter, Attagene multiplexed transcription; actives raise or lower the signal
# Method in brief: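 Measures endogenous factor action on a phenobarbital-responsive enhancer module. HepG2 transiently carrying cis reporters, 24 h treatment, mRNA read-out by RT-PCR plus capillary electrophoresis.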
# [10] = target: Paired box protein Pax-6 (Homo sapiens) (UniProt P26367); assay: ATG_Pax6_CIS: Attagene CIS-FACTORIAL HepG2 Assay for human Paired Box 6 (PAX6) (AID 2282956); conditions: HepG2 CIS-FACTORIAL PAX6 reporter transcription, RNA readout; actives raise or lower the signal
# Chain of Paired box protein Pax-6 (Homo sapiens) (P26367 whole entry, looked up): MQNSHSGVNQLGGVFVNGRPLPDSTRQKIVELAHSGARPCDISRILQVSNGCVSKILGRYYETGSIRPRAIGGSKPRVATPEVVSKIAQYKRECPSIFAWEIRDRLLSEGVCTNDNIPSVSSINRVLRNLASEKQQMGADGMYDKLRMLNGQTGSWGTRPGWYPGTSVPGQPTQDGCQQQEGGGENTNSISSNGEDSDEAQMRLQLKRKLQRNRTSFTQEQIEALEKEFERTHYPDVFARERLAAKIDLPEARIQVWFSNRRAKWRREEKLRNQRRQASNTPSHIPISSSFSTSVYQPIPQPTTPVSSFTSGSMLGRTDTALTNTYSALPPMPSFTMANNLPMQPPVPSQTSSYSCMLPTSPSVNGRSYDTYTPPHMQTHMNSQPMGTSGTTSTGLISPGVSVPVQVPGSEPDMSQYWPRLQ
# Method in brief: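 HepG2 cells transiently transfected with multiplexed cis-promoter reporter units (endogenous TF activity) were dosed for 24 h. Reporter mRNA was quantified by RT-PCR, 6-FAM labeling, HpaI digestion and capillary electrophoresis; bidirectional fitting versus DMSO baseline.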
# [11] = ATG_PXRE_CIS: Attagene CIS-FACTORIAL HepG2 Assay for human Pregnane X Receptor Element (PXRE) (AID 2282957); conditions: HepG2 Attagene CIS-FACTORIAL PXRE reporter, mRNA; actives raise or lower the signal
# Method in brief: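 HepG2 cells transiently transfected with cis-regulated multiple reporter transcription units; endogenous factor activity measured as reporter mRNA 24 h after dosing. RT-PCR, fluorescent primer extension, HpaI digestion, capillary electrophoresis; bidirectional fit versus DMSO baseline.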
# [12] = ATG_RORE_CIS: Attagene CIS-FACTORIAL HepG2 Assay for human RAR-related Orphan Receptor Element (RORE) (AID 2282959); conditions: HepG2 Attagene cis-factorial RORE reporter, mRNA; actives raise or lower the signal
# Method in brief: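 A 24-hour exposure of transfected HepG2 hepatoma cells precedes RNA isolation and reporter RT-PCR. Labeled products are digested with HpaI and resolved by capillary electrophoresis, with gain or loss of signal scored relative to DMSO.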
# [13] = ATG_Sox_CIS: Attagene CIS-FACTORIAL HepG2 Assay for human SRY-box transcription factor (SOX) (AID 2282960); conditions: HepG2 Attagene cis-factorial SOX reporter, mRNA; actives raise or lower the signal
# Method in brief: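 HepG2, cis reporter units, 24 h exposure. Reporter mRNA: RT-PCR → FAM labelling → HpaI → CE fluorescence. Bidirectional fit vs DMSO.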
# [14] = target: Transcription factor Sp1 (Homo sapiens) (UniProt P08047); assay: ATG_Sp1_CIS: Attagene CIS-FACTORIAL HepG2 Assay for human Specificity Protein 1 (Sp1) (AID 2282961); conditions: HepG2 Sp1 cis-reporter transcription, actives raise or lower the signal
# Chain of Transcription factor Sp1 (Homo sapiens) (P08047 whole entry, looked up, the tested form may be a part): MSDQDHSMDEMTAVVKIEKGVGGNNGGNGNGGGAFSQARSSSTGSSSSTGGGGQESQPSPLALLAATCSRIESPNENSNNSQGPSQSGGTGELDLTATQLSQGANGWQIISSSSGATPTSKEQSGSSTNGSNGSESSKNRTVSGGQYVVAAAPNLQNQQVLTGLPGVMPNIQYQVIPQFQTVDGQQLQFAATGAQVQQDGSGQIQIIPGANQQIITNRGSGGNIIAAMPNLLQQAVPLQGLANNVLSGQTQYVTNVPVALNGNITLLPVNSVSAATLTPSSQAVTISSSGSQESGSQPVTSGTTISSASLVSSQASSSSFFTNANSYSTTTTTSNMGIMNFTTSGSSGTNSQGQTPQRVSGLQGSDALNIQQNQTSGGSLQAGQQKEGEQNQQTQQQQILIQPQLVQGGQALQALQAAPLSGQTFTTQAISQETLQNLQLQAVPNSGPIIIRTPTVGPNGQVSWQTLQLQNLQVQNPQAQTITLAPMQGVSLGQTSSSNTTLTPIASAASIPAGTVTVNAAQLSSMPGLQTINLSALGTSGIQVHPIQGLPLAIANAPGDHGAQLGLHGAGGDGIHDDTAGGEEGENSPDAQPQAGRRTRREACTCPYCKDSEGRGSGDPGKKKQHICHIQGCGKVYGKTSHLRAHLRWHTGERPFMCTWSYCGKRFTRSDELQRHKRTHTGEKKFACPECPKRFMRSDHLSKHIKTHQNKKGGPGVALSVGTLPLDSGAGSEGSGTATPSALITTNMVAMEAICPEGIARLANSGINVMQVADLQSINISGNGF
# Method in brief: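 Liver-derived HepG2 cells, cis-element reporter library, 24 h treatment; RNA isolated, cDNA amplified with reporter-specific primers, FAM-labeled fragments sized on capillary analyzer. DMSO baseline, bidirectional curve fit.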
# [15] = ATG_SREBP_CIS: Attagene CIS-FACTORIAL HepG2 Assay for human Sterol Regulatory Element Binding (SREBP) (AID 2282962); conditions: HepG2 Attagene cis-factorial SREBP reporter, mRNA; actives raise or lower the signal
# Method in brief: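 HepG2 cells transiently transfected with multiplexed cis-element reporter units report endogenous transcription factor activity. After 24 h of chemical exposure, reporter mRNA was quantified by RT-PCR, 6-FAM labelling, HpaI digestion and capillary electrophoresis; bidirectional fits used DMSO as baseline.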
# [16] = target: Signal transducer and activator of transcription 3 (Homo sapiens) (UniProt P40763); assay: ATG_STAT3_CIS: Attagene CIS-FACTORIAL HepG2 Assay for human Signal Transducer and Activator of Transcription 3 (STAT3) (AID 2282963); conditions: HepG2, Attagene cis-factorial STAT3 reporter transcription; actives raise or lower the signal
# Chain of Signal transducer and activator of transcription 3 (Homo sapiens) (P40763 whole entry, looked up): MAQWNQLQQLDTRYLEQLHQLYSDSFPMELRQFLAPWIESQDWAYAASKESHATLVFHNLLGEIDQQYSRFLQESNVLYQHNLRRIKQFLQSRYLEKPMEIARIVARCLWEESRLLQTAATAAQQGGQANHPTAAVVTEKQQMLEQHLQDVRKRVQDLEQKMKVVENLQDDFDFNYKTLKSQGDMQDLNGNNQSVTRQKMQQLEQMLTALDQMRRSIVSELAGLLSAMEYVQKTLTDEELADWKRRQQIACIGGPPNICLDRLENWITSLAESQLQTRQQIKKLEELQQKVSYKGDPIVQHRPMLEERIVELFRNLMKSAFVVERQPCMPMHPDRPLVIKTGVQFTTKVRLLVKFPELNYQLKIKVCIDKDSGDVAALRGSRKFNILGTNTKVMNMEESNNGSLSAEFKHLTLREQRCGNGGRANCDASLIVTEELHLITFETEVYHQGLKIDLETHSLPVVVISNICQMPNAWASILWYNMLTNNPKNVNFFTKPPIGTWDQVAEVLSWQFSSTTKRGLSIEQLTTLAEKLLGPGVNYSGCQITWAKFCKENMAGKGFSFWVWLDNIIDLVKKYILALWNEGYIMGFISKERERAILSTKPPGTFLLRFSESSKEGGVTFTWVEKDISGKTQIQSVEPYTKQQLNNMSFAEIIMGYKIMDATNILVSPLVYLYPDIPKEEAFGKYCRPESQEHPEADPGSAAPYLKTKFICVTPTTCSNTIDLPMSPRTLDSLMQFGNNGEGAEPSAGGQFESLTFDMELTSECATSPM
# Method in brief: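 After a 24 h compound incubation, total RNA from MRTU-transfected HepG2 cells was converted to cDNA and reporter sequences PCR-amplified, labelled and profiled by capillary electrophoresis. Gain and loss of signal were referenced to DMSO.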
# [17] = ATG_TA_CIS: Attagene CIS-FACTORIAL HepG2 Assay for human TA Basal Promoter (AID 2282964); conditions: HepG2 Attagene CIS-factorial TA basal promoter reporter; actives raise or lower the signal
# Method in brief: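 Multiplexed mRNA reporter assay, HepG2, 24 h. Reporter cDNA amplified, 6-FAM primer-extended, HpaI-cut, CE-sized; DMSO = negative control and baseline.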
# [18] = target: Bile acid receptor (Homo sapiens) (UniProt Q96RI1); assay: ATG_IR1_CIS: Attagene CIS-FACTORIAL HepG2 Assay for human Nuclear Receptor Subfamily 1 Group H Member 4 (NR1H4), IR1 submotif (AID 2282946); conditions: IR1 reporter transcription, actives raise or lower the signal
# Chain of Bile acid receptor (Homo sapiens) (Q96RI1 whole entry, looked up, the tested form may be a part): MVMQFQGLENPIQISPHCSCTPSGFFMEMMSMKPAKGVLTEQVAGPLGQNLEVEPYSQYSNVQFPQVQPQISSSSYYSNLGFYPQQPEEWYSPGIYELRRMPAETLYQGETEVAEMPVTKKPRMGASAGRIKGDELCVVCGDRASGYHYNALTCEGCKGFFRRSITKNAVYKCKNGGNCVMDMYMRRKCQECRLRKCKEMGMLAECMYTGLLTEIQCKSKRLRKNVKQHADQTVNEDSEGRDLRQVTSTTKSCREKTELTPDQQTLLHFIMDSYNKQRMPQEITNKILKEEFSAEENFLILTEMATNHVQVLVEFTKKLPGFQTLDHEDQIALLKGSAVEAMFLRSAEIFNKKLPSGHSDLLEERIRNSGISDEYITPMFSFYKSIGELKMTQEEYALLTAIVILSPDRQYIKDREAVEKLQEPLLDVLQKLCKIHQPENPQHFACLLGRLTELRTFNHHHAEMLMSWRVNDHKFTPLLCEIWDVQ
# Method in brief: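 Cells (human HepG2) carry transiently transfected cis-promoter reporter transcription units. Compounds are incubated 24 h, total RNA is reverse-transcribed and amplified, and labelled fragments are resolved by capillary electrophoresis. Curves use DMSO as baseline.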
# [19] = target: Hypoxia-inducible factor 1-alpha (Homo sapiens) (UniProt Q16665); assay: ATG_HIF1a_CIS: Attagene CIS-FACTORIAL HepG2 Assay for human Hypoxia Inducible Factor 1 (HIF1A) (AID 2282951); conditions: HepG2 Attagene cis-factorial HIF1a reporter transcription; actives raise or lower the signal
# Chain of Hypoxia-inducible factor 1-alpha (Homo sapiens) (Q16665 whole entry, looked up): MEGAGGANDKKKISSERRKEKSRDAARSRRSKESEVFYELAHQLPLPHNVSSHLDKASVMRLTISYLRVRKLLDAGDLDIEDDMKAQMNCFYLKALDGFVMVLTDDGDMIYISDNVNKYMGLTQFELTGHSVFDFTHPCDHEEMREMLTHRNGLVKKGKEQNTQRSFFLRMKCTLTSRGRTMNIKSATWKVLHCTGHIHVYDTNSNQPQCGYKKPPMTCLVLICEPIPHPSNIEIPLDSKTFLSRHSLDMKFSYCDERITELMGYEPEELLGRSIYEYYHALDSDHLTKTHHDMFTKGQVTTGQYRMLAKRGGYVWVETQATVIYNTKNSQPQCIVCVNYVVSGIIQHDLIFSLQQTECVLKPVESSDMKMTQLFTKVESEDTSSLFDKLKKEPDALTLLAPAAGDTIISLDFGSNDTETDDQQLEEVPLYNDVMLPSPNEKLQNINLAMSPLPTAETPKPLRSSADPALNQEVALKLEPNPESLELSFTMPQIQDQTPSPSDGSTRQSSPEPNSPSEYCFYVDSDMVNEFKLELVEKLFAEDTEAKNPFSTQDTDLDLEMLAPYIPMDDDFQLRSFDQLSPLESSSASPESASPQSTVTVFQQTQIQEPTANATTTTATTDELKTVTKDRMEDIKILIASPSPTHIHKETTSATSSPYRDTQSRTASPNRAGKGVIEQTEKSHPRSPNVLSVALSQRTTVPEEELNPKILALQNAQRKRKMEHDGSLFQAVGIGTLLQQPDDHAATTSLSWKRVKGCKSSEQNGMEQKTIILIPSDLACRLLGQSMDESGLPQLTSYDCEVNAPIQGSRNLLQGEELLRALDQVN
# Method in brief: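 After 24 h chemical exposure of reporter-transfected HepG2 cells, reporter cDNA was PCR-amplified, labelled by 6-FAM primer extension (2 min 95 C, 20 s 68 C, 10 min 72 C), HpaI-cut (2 h, 37 C) and analysed by CE.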
# [20] = ATG_PPRE_CIS: Attagene CIS-FACTORIAL HepG2 Assay for human Peroxisome Proliferator-activated Response Element (PPRE) (AID 2282958); conditions: HepG2 PPRE cis-element reporter, Attagene transcription factor profiling; actives raise or lower the signal
# Method in brief: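 PPRE activity in HepG2: transient cis-reporter transfection, 24 h compound incubation, reporter mRNA by RT-PCR and CE fluorescence; gain/loss fitted against DMSO.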
structure (smiles),measurement,setting,value
CCc1ccc(CCOc2ccc(CC3SC(=O)NC3=O)cc2)nc1 (stereo not drawn),outcome,[1],inactive
same,outcome,[2],inactive
same,outcome,[3],inactive
same,outcome,[4],inactive
same,outcome,[5],inactive
same,outcome,[6],inactive
same,outcome,[7],inactive
same,outcome,[8],inactive
same,outcome,[9],inactive
same,outcome,[10],inactive
same,AC50,[11],6.6 µM (active) and 1.59 µM (active)
same,outcome,[12],inactive
same,outcome,[13],inactive
same,outcome,[14],inactive
same,AC50,[15],26.2 µM (active)
same,outcome,[15],inactive
same,outcome,[16],inactive
same,outcome,[17],inactive
CCc1nn(C2CCCCC2)c2cc(C3(C#N)CCC(C(=O)O)CC3)ccc12 (stereo not drawn),outcome,[1],inactive
same,outcome,[18],inactive
same,outcome,[2],inactive
same,AC50,[3],67.2 µM (active)
same,outcome,[5],inactive
same,AC50,[19],100 µM (active)
same,outcome,[6],inactive
same,outcome,[7],inactive
same,AC50,[8],100 µM (active)
same,AC50,[10],100 µM (active)
same,outcome,[11],inactive
same,AC50,[20],438 nM (active)
same,AC50,[12],32.4 µM (active)
same,outcome,[13],inactive
same,outcome,[14],inactive
same,AC50,[15],65.5 µM (active)
same,outcome,[16],inactive
same,AC50,[17],69.9 µM (active)
CC(C)CCCCCCOC(=O)CCCCC(=O)OCCCCCCC(C)C,outcome,[1],inactive
same,outcome,[18],inactive
same,outcome,[2],inactive
same,outcome,[3],inactive
same,outcome,[5],inactive
same,outcome,[6],inactive
same,outcome,[7],inactive
same,outcome,[8],inactive
same,outcome,[10],inactive
same,AC50,[11],100 µM (active)
same,outcome,[20],inactive
same,outcome,[13],inactive
same,outcome,[14],inactive
same,outcome,[15],inactive
same,outcome,[16],inactive
same,outcome,[17],inactive
CCN(CC)CCNc1ccc(CNC=O)c2sc3ccc(OC)cc3c(=O)c12,outcome,[1],inactive
same,AC50,[18],1.19 µM (active)
same,AC50,[2],1.85 µM (active)
same,outcome,[3],inactive
same,outcome,[5],inactive
same,AC50,[19],0.515 µM (active)
same,AC50,[6],947 nM (active)
same,AC50,[7],1.85 µM (active)
same,outcome,[8],inactive
same,outcome,[10],inactive
same,outcome,[11],inactive
same,outcome,[20],inactive
same,outcome,[13],inactive
same,AC50,[14],0.98 µM (active)
same,outcome,[15],inactive
same,outcome,[16],inactive
same,outcome,[17],inactive
CC1=C(/C=C/C(C)=C/C=C/C(C)=C/C(=O)O)C(C)(C)CCC1,outcome,[1],inactive
same,outcome,[2],inactive
same,AC50,[3],54.4 µM (active) and 106 µM (active)
same,outcome,[4],inactive
same,outcome,[5],inactive
same,outcome,[6],inactive
same,AC50,[7],50.5 µM (active) and 93 µM (active)
same,AC50,[8],39.7 µM (active) and 55 µM (active)
same,AC50,[10],42.8 µM (active)
same,outcome,[10],inactive
same,AC50,[11],1.48 µM (active) and 1.26 µM (active)
same,AC50,[20],43.6 nM (active) and 9.62 µM (active)
same,AC50,[12],8.89 µM (active)
same,outcome,[12],inactive
same,AC50,[13],51.1 µM (active) and 24.6 µM (active)
same,AC50,[14],11.9 µM (active)
same,outcome,[14],inactive
same,outcome,[15],inactive
same,outcome,[16],inactive
same,AC50,[17],21.4 µM (active)
same,outcome,[17],inactive
CC(=O)NC1(c2cccc(F)c2)CCN(CC[C@@]2(c3ccc(Cl)c(Cl)c3)CN(c3ccccc3)C(=O)CO2)CC1,AC50,[1],50.7 µM (active)
same,outcome,[18],inactive
same,outcome,[2],inactive
same,outcome,[3],inactive
same,outcome,[5],inactive
same,outcome,[6],inactive
same,AC50,[7],51.6 µM (active)
same,AC50,[8],45.5 µM (active)
same,AC50,[9],56.2 µM (active)
same,AC50,[10],26 µM (active)
same,AC50,[11],1.42 µM (active)
same,AC50,[20],55600 nM (active)
same,AC50,[12],50.2 µM (active)
same,AC50,[13],55.9 µM (active)
same,AC50,[14],44.4 µM (active)
same,AC50,[15],8.79 µM (active)
same,outcome,[16],inactive
same,AC50,[17],16.8 µM (active)
